# Laboratory results taken from publication PMC7862700, “An all-to-all approach to the identification of sequence-specific readers for epigenetic DNA modifications on cytosine”.
# Columns and labels:
# Assay in all cases: DAPPL (digital affinity profiling via proximity ligation, sequencing); 10 mM Tris-HCl pH 7.5, 50 mM NaCl, 1 mM DTT, 4% glycerol, room temperature, 30 min; GST-TFs on glutathione beads, 16-mer random dsDNA library, 0.1% formaldehyde crosslink after washing; high values mean tight binding
# FLI1 = biological target: T1, FLI1 (Homo sapiens, UniProt Q01543 1-452); details: protein: recombinant; tags: N-terminal GST; dsDNA, one strand shown
# T1 sequence: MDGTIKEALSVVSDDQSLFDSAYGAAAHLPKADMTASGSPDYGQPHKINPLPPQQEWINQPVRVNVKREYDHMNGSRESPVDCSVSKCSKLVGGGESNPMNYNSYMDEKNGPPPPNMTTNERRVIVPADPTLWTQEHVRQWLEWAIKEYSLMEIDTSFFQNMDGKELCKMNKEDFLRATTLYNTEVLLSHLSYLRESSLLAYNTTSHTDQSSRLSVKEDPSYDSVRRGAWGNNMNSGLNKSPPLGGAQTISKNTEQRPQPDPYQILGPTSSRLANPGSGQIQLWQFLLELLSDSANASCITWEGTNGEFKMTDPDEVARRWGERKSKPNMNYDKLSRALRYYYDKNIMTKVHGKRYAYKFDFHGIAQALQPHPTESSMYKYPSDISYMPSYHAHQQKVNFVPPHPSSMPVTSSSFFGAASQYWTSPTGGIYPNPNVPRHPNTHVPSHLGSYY
# Method in brief: (§1)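 Pools of DNA-barcoded human transcription factors, expressed in yeast as GST fusions on glutathione beads and combined with a tag-only sample, were incubated with 200 nmole of a 16-mer random double-stranded DNA library. Incubation took 30 min at room temperature in Tris/NaCl/DTT/glycerol buffer and was followed by washing, 0.1% formaldehyde crosslinking, proximity ligation (BsaI/T4 ligase, 1 h, 37 °C), PCR amplification and sequencing on an Illumina NextSeq500. Binding signal is the ratio of a hexamer's read frequency for a factor to its frequency for the tag-only sample.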
# ELK1 = biological target: T2, ELK1 (Homo sapiens, UniProt P19419 1-428); details: protein: recombinant; tags: N-terminal GST; dsDNA, one strand shown
# T2 sequence: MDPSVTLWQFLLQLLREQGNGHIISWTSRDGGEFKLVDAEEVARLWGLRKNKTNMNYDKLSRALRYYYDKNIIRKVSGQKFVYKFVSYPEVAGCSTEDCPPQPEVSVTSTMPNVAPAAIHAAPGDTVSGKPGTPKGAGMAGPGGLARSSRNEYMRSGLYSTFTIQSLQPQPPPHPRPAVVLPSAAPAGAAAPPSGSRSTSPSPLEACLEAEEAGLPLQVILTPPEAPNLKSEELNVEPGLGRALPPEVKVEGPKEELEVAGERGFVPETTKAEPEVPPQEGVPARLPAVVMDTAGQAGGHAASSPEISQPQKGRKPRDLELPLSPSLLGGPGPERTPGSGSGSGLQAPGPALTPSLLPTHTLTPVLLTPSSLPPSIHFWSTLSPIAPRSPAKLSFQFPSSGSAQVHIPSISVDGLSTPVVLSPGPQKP
# Method in brief: as §1
# GABPA = biological target: T3, GABPA (Homo sapiens, UniProt Q06546 1-454); details: protein: recombinant; tags: N-terminal GST; dsDNA, one strand shown
# T3 sequence: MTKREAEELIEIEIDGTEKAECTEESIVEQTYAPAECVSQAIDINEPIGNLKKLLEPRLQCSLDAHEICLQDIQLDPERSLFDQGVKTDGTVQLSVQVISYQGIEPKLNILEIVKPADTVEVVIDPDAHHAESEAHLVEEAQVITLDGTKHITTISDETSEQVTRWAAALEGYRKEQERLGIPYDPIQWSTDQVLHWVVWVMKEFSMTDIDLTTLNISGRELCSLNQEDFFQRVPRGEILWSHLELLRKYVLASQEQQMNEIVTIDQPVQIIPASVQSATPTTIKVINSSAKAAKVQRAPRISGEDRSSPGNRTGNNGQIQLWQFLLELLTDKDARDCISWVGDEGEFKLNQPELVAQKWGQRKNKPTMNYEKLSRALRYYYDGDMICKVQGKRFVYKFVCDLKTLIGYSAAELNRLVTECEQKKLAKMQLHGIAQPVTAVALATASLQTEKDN
# Method in brief: as §1
# ERG = biological target: T4, ERG (Homo sapiens, UniProt P11308 1-479); details: protein: recombinant; tags: N-terminal GST; dsDNA, one strand shown
# T4 sequence: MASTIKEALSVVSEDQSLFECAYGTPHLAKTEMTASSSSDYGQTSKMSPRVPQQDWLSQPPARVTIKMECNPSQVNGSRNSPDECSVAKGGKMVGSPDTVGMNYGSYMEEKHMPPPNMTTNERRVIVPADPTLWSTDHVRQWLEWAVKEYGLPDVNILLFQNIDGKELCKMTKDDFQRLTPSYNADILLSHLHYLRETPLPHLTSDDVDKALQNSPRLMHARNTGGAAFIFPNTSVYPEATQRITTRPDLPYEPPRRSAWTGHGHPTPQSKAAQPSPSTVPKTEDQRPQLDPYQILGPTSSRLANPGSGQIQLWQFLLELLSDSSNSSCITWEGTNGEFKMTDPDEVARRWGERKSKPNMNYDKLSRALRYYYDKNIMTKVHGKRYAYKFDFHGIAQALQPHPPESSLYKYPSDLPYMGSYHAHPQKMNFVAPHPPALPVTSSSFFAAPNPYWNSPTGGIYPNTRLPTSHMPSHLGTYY
# Method in brief: as §1
# ELF1 = ELF1 (Homo sapiens, UniProt P32519 1-619); details: protein: recombinant; tags: N-terminal GST; dsDNA, one strand shown
# Method in brief: as §1
# EHF = biological target: T5, EHF (Homo sapiens, UniProt Q9NZC4 1-300); details: protein: recombinant; tags: N-terminal GST; dsDNA, one strand shown
# T5 sequence: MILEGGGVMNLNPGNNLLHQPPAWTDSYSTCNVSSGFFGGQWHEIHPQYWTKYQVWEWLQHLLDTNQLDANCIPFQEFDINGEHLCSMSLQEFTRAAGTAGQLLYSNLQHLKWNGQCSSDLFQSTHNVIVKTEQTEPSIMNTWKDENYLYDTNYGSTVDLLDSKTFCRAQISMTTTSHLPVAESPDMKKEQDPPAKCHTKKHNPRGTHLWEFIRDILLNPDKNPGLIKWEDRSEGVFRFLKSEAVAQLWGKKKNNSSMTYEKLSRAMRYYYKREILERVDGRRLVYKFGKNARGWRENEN
# Method in brief: as §1
# SPI1 = SPI1 (Homo sapiens, UniProt P17947 1-270); details: protein: recombinant; tags: N-terminal GST; dsDNA, one strand shown
# Method in brief: as §1
# SPIB = SPIB (Homo sapiens, UniProt Q01892 1-262); details: protein: recombinant; tags: N-terminal GST; dsDNA, one strand shown
# Method in brief: as §1
# ELK3 = biological target: T6, ELK3 (Homo sapiens, UniProt P41970 1-407); details: protein: recombinant; tags: N-terminal GST; dsDNA, one strand shown
# T6 sequence: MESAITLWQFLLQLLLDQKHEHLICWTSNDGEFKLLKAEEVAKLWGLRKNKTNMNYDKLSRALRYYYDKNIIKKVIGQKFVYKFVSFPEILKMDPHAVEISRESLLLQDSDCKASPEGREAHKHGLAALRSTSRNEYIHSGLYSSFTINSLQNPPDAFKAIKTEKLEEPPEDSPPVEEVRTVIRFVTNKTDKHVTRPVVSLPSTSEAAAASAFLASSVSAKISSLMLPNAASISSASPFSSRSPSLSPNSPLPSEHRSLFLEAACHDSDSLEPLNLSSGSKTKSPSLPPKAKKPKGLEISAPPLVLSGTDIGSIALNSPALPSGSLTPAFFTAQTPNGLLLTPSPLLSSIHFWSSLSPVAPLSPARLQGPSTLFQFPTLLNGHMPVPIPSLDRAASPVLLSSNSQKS
# Method in brief: as §1
# FEV = biological target: T7, FEV (Homo sapiens, UniProt Q99581 1-238); details: protein: recombinant; tags: N-terminal GST; dsDNA, one strand shown
# T7 sequence: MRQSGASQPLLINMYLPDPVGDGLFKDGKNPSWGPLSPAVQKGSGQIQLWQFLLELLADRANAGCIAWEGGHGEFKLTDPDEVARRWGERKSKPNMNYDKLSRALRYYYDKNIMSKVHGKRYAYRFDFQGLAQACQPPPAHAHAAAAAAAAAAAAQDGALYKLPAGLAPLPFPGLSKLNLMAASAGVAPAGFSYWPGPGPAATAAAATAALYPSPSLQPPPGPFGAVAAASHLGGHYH
# Method in brief: as §1
# ETV5 = ETV5 (Homo sapiens, UniProt P41161 1-510); details: protein: recombinant; tags: N-terminal GST; dsDNA, one strand shown
# Method in brief: as §1
# HSF1 = HSF1 (Homo sapiens, UniProt Q00613 1-529); details: protein: recombinant; tags: N-terminal GST; chain copies: 3; dsDNA, one strand shown
# Method in brief: as §1
# SPIC = biological target: T8, SPIC (Homo sapiens, UniProt Q8N5J4 1-248); details: protein: recombinant; tags: N-terminal GST; dsDNA, one strand shown
# T8 sequence: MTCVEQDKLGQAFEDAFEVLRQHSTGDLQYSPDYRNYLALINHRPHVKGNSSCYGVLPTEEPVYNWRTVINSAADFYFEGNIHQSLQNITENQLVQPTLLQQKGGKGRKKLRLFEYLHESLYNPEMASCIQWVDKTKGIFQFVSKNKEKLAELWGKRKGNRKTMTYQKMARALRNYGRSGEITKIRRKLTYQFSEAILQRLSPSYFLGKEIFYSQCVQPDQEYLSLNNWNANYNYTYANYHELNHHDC
# Method in brief: as §1
# ELF4 = ELF4 (Homo sapiens, UniProt Q99607 1-663); details: protein: recombinant; tags: N-terminal GST; dsDNA, one strand shown
# Method in brief: as §1
# ELK4 = biological target: T9, ELK4 (Homo sapiens, UniProt P28324-2 1-405); details: protein: recombinant; tags: N-terminal GST; dsDNA, one strand shown
# T9 sequence: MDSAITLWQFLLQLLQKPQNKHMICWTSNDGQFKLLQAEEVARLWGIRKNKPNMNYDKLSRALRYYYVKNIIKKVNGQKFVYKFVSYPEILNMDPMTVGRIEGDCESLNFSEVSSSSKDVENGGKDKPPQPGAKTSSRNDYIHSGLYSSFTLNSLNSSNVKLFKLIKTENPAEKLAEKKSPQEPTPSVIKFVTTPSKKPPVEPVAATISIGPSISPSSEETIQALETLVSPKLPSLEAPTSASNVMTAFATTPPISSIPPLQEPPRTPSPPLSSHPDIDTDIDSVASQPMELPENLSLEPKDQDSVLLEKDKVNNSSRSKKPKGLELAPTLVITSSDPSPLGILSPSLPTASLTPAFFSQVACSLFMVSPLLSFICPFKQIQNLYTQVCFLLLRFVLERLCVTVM
# Method in brief: as §1
# ETV2 = biological target: T10, ETV2 (Homo sapiens, UniProt O00321 1-342); details: protein: recombinant; tags: N-terminal GST; dsDNA, one strand shown
# T10 sequence: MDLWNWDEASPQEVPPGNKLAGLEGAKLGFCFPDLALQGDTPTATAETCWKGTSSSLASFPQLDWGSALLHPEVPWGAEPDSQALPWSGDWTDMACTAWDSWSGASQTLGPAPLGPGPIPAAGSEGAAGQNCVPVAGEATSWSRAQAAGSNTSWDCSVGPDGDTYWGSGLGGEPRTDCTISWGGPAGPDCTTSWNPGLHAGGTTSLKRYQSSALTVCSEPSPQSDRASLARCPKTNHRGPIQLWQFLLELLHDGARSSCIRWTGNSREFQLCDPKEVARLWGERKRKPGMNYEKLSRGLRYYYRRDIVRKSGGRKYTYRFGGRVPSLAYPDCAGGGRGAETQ
# Method in brief: as §1
# ELF3 = biological target: T11, ELF3 (Homo sapiens, UniProt P78545 1-371); details: protein: recombinant; tags: N-terminal GST; dsDNA, one strand shown
# T11 sequence: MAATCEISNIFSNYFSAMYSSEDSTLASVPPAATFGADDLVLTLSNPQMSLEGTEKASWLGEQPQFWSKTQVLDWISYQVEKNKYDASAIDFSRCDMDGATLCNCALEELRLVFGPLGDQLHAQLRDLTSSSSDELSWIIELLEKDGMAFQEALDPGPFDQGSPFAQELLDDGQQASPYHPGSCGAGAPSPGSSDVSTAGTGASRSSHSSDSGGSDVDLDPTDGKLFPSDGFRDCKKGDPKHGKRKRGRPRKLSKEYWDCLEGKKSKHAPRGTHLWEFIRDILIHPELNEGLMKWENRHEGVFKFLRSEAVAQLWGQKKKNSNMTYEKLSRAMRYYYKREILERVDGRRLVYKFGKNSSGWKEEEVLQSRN
# Method in brief: as §1
# CRX = CRX (Homo sapiens, UniProt O43186 1-299); details: protein: recombinant; tags: N-terminal GST; dsDNA, one strand shown
# Method in brief: as §1
# ETV1 = ETV1 (Homo sapiens, UniProt P50549 1-477); details: protein: recombinant; tags: N-terminal GST; dsDNA, one strand shown
# Method in brief: as §1
# CRX, sequence (O43186 whole entry): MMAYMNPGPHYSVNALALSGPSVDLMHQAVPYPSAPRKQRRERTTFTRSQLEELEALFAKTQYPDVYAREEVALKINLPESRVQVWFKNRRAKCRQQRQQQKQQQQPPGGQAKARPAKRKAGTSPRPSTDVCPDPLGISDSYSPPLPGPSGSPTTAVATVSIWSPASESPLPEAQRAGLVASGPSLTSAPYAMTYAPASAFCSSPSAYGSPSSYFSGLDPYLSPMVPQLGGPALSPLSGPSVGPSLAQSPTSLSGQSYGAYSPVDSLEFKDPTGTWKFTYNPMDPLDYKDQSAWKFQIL
# HSF1, sequence (Q00613 whole entry): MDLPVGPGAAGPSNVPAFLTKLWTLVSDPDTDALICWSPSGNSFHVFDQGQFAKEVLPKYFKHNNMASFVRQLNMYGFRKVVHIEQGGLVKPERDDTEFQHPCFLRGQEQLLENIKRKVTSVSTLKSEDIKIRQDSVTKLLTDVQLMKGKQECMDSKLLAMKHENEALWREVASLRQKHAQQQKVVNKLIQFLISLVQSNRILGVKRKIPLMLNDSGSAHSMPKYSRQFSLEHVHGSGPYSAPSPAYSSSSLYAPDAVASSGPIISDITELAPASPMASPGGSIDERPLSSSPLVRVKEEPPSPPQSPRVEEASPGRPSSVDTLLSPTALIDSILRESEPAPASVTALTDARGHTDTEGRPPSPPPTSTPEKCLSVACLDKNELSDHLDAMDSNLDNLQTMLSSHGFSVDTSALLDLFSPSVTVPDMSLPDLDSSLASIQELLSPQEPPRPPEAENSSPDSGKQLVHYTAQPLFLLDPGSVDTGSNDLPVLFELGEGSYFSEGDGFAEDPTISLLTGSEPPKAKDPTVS
# ETV1, sequence (P50549 whole entry): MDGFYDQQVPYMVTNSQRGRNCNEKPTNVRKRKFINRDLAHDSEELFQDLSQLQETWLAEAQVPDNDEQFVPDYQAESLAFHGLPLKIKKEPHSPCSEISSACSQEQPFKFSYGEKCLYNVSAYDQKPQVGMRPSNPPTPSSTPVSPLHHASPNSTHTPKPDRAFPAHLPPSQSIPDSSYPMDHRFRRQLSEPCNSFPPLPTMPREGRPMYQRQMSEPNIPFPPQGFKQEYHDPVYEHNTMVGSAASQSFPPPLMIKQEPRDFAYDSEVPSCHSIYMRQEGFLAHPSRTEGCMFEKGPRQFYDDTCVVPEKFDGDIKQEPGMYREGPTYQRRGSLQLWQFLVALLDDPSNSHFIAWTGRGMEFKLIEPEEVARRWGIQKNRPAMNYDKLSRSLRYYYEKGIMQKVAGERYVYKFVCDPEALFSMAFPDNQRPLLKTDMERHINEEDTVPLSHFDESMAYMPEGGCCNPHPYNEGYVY
# ELF1, sequence (P32519 whole entry): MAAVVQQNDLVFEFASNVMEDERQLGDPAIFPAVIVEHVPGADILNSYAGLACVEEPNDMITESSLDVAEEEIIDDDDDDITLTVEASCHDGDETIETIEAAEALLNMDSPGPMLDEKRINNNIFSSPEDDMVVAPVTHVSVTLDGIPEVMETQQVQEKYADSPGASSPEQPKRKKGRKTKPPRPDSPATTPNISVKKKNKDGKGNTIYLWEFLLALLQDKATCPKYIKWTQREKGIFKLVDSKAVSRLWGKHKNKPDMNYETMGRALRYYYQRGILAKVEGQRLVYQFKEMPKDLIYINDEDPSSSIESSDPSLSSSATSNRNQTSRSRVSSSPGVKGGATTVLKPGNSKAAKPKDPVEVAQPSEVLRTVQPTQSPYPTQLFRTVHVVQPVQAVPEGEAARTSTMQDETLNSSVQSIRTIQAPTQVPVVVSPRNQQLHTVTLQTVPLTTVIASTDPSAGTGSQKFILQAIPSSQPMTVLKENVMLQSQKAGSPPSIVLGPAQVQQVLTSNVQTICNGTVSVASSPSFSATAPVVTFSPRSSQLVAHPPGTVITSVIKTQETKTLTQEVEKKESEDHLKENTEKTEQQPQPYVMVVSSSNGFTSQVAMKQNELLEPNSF
# SPIB, sequence (Q01892 whole entry): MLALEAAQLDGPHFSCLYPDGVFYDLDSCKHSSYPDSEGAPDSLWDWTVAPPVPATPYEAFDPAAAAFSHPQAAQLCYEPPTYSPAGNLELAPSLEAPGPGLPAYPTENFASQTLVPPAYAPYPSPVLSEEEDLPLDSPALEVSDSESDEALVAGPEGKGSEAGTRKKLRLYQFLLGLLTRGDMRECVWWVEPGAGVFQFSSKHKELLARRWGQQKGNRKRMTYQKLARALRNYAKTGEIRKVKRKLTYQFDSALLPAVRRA
# ELF4, sequence (Q99607 whole entry): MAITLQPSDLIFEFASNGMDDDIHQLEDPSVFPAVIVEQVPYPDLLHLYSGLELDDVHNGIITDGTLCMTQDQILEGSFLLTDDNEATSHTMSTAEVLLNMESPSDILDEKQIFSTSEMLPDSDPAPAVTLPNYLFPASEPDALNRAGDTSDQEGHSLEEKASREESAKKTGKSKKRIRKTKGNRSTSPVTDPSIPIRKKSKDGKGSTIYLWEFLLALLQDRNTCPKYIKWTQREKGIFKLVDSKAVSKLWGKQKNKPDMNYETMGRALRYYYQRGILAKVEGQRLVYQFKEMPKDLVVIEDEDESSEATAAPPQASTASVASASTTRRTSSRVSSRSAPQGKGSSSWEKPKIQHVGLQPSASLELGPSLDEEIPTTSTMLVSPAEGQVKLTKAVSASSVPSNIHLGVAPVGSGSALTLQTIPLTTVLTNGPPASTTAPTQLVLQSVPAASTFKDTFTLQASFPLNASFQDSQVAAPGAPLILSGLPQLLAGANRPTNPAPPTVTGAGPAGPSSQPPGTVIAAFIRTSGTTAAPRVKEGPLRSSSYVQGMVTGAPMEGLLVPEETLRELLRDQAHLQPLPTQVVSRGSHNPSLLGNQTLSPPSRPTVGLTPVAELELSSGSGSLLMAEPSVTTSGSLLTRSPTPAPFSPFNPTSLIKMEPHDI
# ETV5, sequence (P41161 whole entry): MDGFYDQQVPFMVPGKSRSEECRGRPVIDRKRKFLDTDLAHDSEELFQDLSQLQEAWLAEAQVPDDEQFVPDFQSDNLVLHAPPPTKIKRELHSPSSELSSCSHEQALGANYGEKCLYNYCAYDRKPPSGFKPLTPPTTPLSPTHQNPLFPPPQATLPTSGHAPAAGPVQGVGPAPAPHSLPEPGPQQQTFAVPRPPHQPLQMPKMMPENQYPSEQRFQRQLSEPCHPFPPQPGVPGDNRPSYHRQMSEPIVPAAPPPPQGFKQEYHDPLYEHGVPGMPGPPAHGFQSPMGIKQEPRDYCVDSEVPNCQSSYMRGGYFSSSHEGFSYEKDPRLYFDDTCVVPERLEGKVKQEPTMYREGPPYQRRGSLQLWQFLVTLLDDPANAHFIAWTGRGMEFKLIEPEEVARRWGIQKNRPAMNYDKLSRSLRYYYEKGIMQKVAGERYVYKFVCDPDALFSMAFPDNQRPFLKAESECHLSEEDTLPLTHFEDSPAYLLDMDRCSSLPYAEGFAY
sequence,measurement,setting,value
TTCTCT,binding signal,FLI1,"1.29 fold enrichment (6-mer frequency, TF over GST control)"
same,binding signal,ELK1,"1.3 fold enrichment (6-mer frequency, TF over GST control)"
same,binding signal,GABPA,"1.27 fold enrichment (6-mer frequency, TF over GST control)"
same,binding signal,ERG,"1.32 fold enrichment (6-mer frequency, TF over GST control)"
same,binding signal,ELF1,"1.33 fold enrichment (6-mer frequency, TF over GST control)"
same,binding signal,EHF,"1.27 fold enrichment (6-mer frequency, TF over GST control)"
same,binding signal,SPI1,"1.3 fold enrichment (6-mer frequency, TF over GST control)"
same,binding signal,SPIB,"1.16 fold enrichment (6-mer frequency, TF over GST control)"
same,binding signal,ELK3,"1.29 fold enrichment (6-mer frequency, TF over GST control)"
same,binding signal,FEV,"1.22 fold enrichment (6-mer frequency, TF over GST control)"
same,binding signal,ETV5,"1.24 fold enrichment (6-mer frequency, TF over GST control)"
same,binding signal,HSF1,"1.84 fold enrichment (6-mer frequency, TF over GST control)"
same,binding signal,SPIC,"1.16 fold enrichment (6-mer frequency, TF over GST control)"
same,binding signal,ELF4,"1.26 fold enrichment (6-mer frequency, TF over GST control)"
same,binding signal,ELK4,"1.33 fold enrichment (6-mer frequency, TF over GST control)"
same,binding signal,ETV2,"1.29 fold enrichment (6-mer frequency, TF over GST control)"
same,binding signal,ELF3,"1.37 fold enrichment (6-mer frequency, TF over GST control)"
same,binding signal,CRX,"1.49 fold enrichment (6-mer frequency, TF over GST control)"
same,binding signal,ETV1,"1.36 fold enrichment (6-mer frequency, TF over GST control)"
